Source: the supplement of paper PMC6089552
About 300 (9.4%) of roughly 3,200 compounds showed activity. The sample as a whole holds a higher share of actives than the screen did.

Tested on: A673/TR/shEF
Assay: cell viability (LOESS-normalised, relative to median of negative controls) (log2 ratio); higher = more viable cells (less compound effect), active = hit call of the paper (over 3 MAD below the median)
Conditions: treatment time: 72 h
Outline: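 A673/TR/shEF Ewing sarcoma cells were plated at 1,500 per well in 384-well plates and cultured with or without doxycycline, added 24 h before compounds, to induce EWS-FLI1 shRNA knockdown. Library compounds at two or more concentrations, alongside DMSO controls, were applied for three days. Cell viability was measured by CellTiter-Glo luminescence on an Envision reader. Readings were LOESS-corrected per plate, divided by the median of negative controls and log2-transformed, and hits were wells lying at least three median absolute deviations from the median of all screened wells.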

[1] = 0.103 µM, library screen: screen3, EWS-FLI1 expression: high (no doxycycline)
[2] = 0.103 µM, library screen: screen3, EWS-FLI1 expression: low (doxycycline-induced shRNA knockdown)
[3] = 0.25 µM, library screen: screen1, EWS-FLI1 expression: high (no doxycycline)
[4] = 0.25 µM, library screen: screen1, EWS-FLI1 expression: low (doxycycline-induced shRNA knockdown)
[5] = 0.25 µM, library screen: screen2, EWS-FLI1 expression: high (no doxycycline)
[6] = 0.25 µM, library screen: screen2, EWS-FLI1 expression: low (doxycycline-induced shRNA knockdown)
[7] = 0.308 µM, library screen: screen3, EWS-FLI1 expression: high (no doxycycline)
[8] = 0.308 µM, library screen: screen3, EWS-FLI1 expression: low (doxycycline-induced shRNA knockdown)
[9] = 0.926 µM, library screen: screen3, EWS-FLI1 expression: high (no doxycycline)
[10] = 0.926 µM, library screen: screen3, EWS-FLI1 expression: low (doxycycline-induced shRNA knockdown)
[11] = 2.5 µM, library screen: screen1, EWS-FLI1 expression: high (no doxycycline)
[12] = 2.5 µM, library screen: screen1, EWS-FLI1 expression: low (doxycycline-induced shRNA knockdown)
[13] = 2.5 µM, library screen: screen2, EWS-FLI1 expression: high (no doxycycline)
[14] = 2.5 µM, library screen: screen2, EWS-FLI1 expression: low (doxycycline-induced shRNA knockdown)
[15] = 2.8 µM, library screen: screen3, EWS-FLI1 expression: high (no doxycycline)
[16] = 2.8 µM, library screen: screen3, EWS-FLI1 expression: low (doxycycline-induced shRNA knockdown)
[17] = 8.3 µM, library screen: screen3, EWS-FLI1 expression: high (no doxycycline)
[18] = 8.3 µM, library screen: screen3, EWS-FLI1 expression: low (doxycycline-induced shRNA knockdown)
[19] = 25 µM, library screen: screen3, EWS-FLI1 expression: high (no doxycycline)
[20] = 25 µM, library screen: screen3, EWS-FLI1 expression: low (doxycycline-induced shRNA knockdown)

Measured: cell viability (log2)

Nc1ccn([C@@H]2O[C@H](CO)[C@@H](O)[C@@H]2O)c(=O)n1
inactive: [2] -0.0158 | [3] 0.0194 | [4] 0.174 | [6] 0.162 | [7] -0.0966 | [8] 0.00929 | [10] -0.00593 | [12] 0.0115 | [14] -0.0511 | [16] -0.023
active: [1] -0.206 | [5] -0.179 | [9] -0.377 | [11] -0.85 | [13] -1.17 | [15] -0.966 | [17] -1.5 | [18] -0.184 | [19] -2.24 | [20] -0.544

Nc1ccn([C@H]2CC[C@@H](CO)O2)c(=O)n1
inactive: [1] 0.122 | [2] 0.0536 | [5] 0.188 | [6] 0.111 | [7] 0.116 | [8] 0.0808 | [9] 0.123 | [10] 0.139 | [13] 0.0418 | [14] 0.107 | [15] 0.148 | [16] 0.0816 | [17] 0.0629 | [18] 0.0663 | [19] 0.132 | [20] 0.176

Nc1ccn([C@@H]2O[C@H](CO)[C@@H](O)[C@H]2O)c(=O)n1
inactive: [3] 0.138 | [4] 0.019 | [11] 0.237 | [12] 0.0416

NC(=O)c1ncn([C@@H]2O[C@H](CO)[C@@H](O)[C@H]2O)c1N
inactive: [1] 0.135 | [2] 0.0617 | [7] 0.0707 | [8] 0.0876 | [9] 0.088 | [10] 0.0588 | [15] 0.1 | [16] 0.0775 | [17] 0.0463 | [18] 0.126 | [19] 0.13 | [20] 0.087

C[N+](C)(C)CCOP(=O)([O-])OP(=O)(O)OC[C@H]1O[C@@H](n2ccc(N)nc2=O)[C@H](O)[C@@H]1O
inactive: [5] 0.0983 | [6] 0.0319 | [13] 0.095 | [14] 0.0926

N=c1ccn2c(n1)O[C@H]1[C@H](O)[C@@H](CO)O[C@H]12
inactive: [4] 0.0178 | [6] 0.0732 | [14] 0.0215
active: [3] -0.254 | [5] -0.122 | [11] -1.03 | [12] -0.19 | [13] -0.641

Nc1ccn([C@@H]2CS[C@H](CO)O2)c(=O)n1
inactive: [1] 0.125 | [2] 0.0191 | [7] 0.0768 | [8] 0.0559 | [9] 0.0245 | [10] 0.0926 | [15] 0.132 | [16] 0.0391 | [17] 0.0536 | [18] 0.0703 | [19] 0.101 | [20] 0.0951

NC(=O)c1ncn([C@@H]2O[C@H](CO)[C@@H](O)[C@H]2O)c1O
inactive: [3] 0.115 | [4] 0.116 | [5] 0.21 | [6] 0.141 | [11] 0.0737 | [12] 0.176 | [13] 0.0545 | [14] 0.0404

Nc1ncn([C@@H]2O[C@H](CO)[C@@H](O)[C@H]2O)c(=O)n1
active: 25 µM, library screen: screen2, EWS-FLI1 expression: high (no doxycycline) -0.117
inactive: 0.025 µM, library screen: screen2, EWS-FLI1 expression: high (no doxycycline) 0.00187 | 0.025 µM, library screen: screen2, EWS-FLI1 expression: low (doxycycline-induced shRNA knockdown) 0.0749 | [3] 0.0677 | [4] 0.0883 | [5] 0.0549 | [6] 0.0892 | [11] 0.046 | [12] 0.161 | [13] 0.0659 | [14] 0.0803 | 25 µM, library screen: screen2, EWS-FLI1 expression: low (doxycycline-induced shRNA knockdown) -0.00278

Nc1ccn([C@@H]2O[C@H](CO)[C@@H](O)C2(F)F)c(=O)n1
active: [1] -1.19 | [2] -0.155 | [7] -1.43 | [8] -0.392 | [9] -1.81 | [10] -0.473 | [15] -1.98 | [16] -0.588 | [17] -2.08 | [18] -0.562 | [19] -2.16 | [20] -0.572

NC(=O)c1ncn([C@@H]2O[C@H](CO)[C@@H](O)[C@H]2O)n1
inactive: [1] 0.0479 | [2] -0.00301 | [3] 0.0242 | [4] -0.0375 | [5] 0.0942 | [6] 0.138 | [7] 0.00539 | [8] 0.013 | [9] 0.012 | [10] 0.0638 | [11] 0.0898 | [12] -0.0568 | [13] 0.148 | [14] 0.053 | [15] -0.0142 | [16] -0.0276 | [17] 0.0371 | [18] 0.0291 | [19] 0.13 | [20] 0.0392

Nc1ncn([C@H]2C[C@H](O)[C@@H](CO)O2)c(=O)n1
inactive: [1] -0.0304 | [2] 0.0527 | [7] -0.025 | [8] 0.0562 | [9] -0.0731 | [10] 0.022 | [15] -0.0569 | [16] 0.0493 | [17] -0.0462 | [18] 0.058 | [19] -0.117 | [20] 0.0388

CC(=O)Oc1ccc2c(c1)CCC1C2CCC2(C)C(=O)CCC12 (stereo not drawn)
inactive: [3] 0.0434 | [4] -0.0193 | [11] 0.146 | [12] 0.0428

N.N.N.N.N.O.[Ru+2]
inactive: [5] 0.216 | [6] 0.0909 | [13] 0.256 | [14] 0.0639

CCC/C=C/C=C/C1CC(O)C(O)C(=O)C1C=O (stereo not drawn)
inactive: [3] -0.0508 | [4] 0.0579 | [11] 0.0447 | [12] 0.105

C=C1CC[C@@H]2[C@H](CC2(C)C)C(=O)CC[C@@H]1O
inactive: [3] 0.0475 | [4] 0.00133 | [11] 0.0814 | [12] 0.0623

C=C1C(C)(C)[C@@]2(Cl)C(Cl)[C@]1(Cl)C(Cl)(Cl)C2(Cl)Cl (stereo partly drawn)
inactive: [3] 0.0218 | [4] 0.106 | [11] 0.0433 | [12] 0.0358

COc1ccccc1CN1CCN(Cc2ccc(OC)c(OC)c2OC)CC1
inactive: [3] 0.0684 | [4] 0.104 | [11] 0.0567 | [12] 0.0723

CC[C@H]1OC(=O)[C@H](C)[C@@H](O[C@H]2C[C@@](C)(OC)[C@@H](O)[C@H](C)O2)[C@H](C)[C@@H](O[C@@H]2O[C@H](C)C[C@H](N(C)C)[C@H]2O)[C@](C)(O)C[C@@H](C)/C(=N/OCOCCOC)[C@H](C)[C@@H](O)[C@]1(C)O
inactive: [3] 0.13 | [4] 0.107 | [11] 0.122 | [12] 0.103
